Laboratory results: PubChem BioAssay (Tox21)
Inconclusive results are not listed. Calls of active or inactive are those of the source. Unless noted, calls come from the whole dose curve. Residues, ends and D or L forms follow the SMILES beside them.

Experiments:
[1] = qHTS assay to identify small molecule agonists of the vitamin D receptor (VDR) signaling pathway - cell viability counter screen (AID 743224; active = well fitted curve in the direction sought with a large enough effect in the repeat runs; an effect the other way counts as inactive or inconclusive; note: series mostly up to about 63 µM; nearly all actives have a fitted effect of over 50% in size)
Procedure, shortened: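 CellTiter-Glo viability readout on VDR-bla cells, measured after 16 h of compound treatment at 37C in the same wells.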

[2] = qHTS assay to identify small molecule antagonists of the vitamin D receptor (VDR) signaling pathway - cell viability counter screen (AID 743225; active = well fitted curve in the direction sought with a large enough effect in the repeat runs; an effect the other way counts as inactive or inconclusive; note: nearly all actives have a fitted effect of over 50% in size)
Procedure, shortened: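 Viability counter screen run in the same wells as the beta-lactamase reporter assay: HEK 293T VDR-UAS-bla cells, 16 h compound exposure at 37C with 3 nM (final) 1-alpha,25-dihydroxyvitamin D3. CellTiter-Glo luminescence, 30 min, room temperature.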

[3] = qHTS assay to identify small molecule agonists of the NFkB signaling pathway (AID 1159509; active = well fitted curve in the direction sought with a large enough effect in the signal ratio in the repeat runs, not every such curve was filed as active; the % refers to the signal ratio; note: series mostly up to about 61 µM)
Procedure, shortened: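 Beta-lactamase reporter assay run in quantitative high-throughput format on an NF-kB-responsive ME-180 line, with 5 hr compound treatment and a FRET-based blue/green fluorescence readout.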

[4] = qHTS assay to identify small molecule agonists of the NFkB signaling pathway - cell viability counter screen (AID 1159515); note: series mostly up to about 61 µM; nearly all actives have a fitted effect of over 55% in size
Procedure, shortened: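 Tox21 library compounds were tested for cytotoxicity against NFkB-bla ME-180 cells during a 5 hr exposure at 37 C. CellTiter-Glo luminescence served as the viability read-out.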

[5] = qHTS assay to identify small molecule agonists of the endoplasmic reticulum stress response signaling pathway (AID 1159516; active = well fitted activation curve with a large enough effect in the signal ratio in the repeat runs, not every such curve was filed as active; the % refers to the signal ratio)
Procedure, shortened: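 Fluorescence at 460 and 530 nm (405 nm excitation) reports beta-lactamase from an ER stress response element in HeLa cells treated 5 hr at 37 C.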

[6] = qHTS assay to identify small molecule agonists of the endoplasmic reticulum stress response signaling pathway - cell viability counter screen (AID 1159517); note: series mostly up to about 61 µM; nearly all actives have a fitted effect of over 50% in size
Procedure, shortened: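 After overnight attachment, ESRE-bla HeLa cells were treated with Tox21 library compounds for 5 hr. CellTiter-Glo luminescence, read 30 min post-addition at room temperature, reported viability.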

[7] = qHTS assay to identify small molecule antagonists of the retinoid-related orphan receptor gamma (ROR-gamma) signaling pathway - cell viability counter screen (AID 1159520; active = well fitted curve in the direction sought with a large enough effect in the repeat runs; an effect the other way counts as inactive or inconclusive; note: nearly all actives have a fitted effect of over 50% in size)
Procedure, shortened: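 Cytotoxicity was read from cellular ATP (CellTiter-Glo luminescence) after 16 hr at 37 C with 1 uM doxycycline induction. The inducer was added 2 hr after compound transfer to Tet-on ROR gamma CHO cells.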

[8] = target: Nuclear receptor ROR-gamma (Homo sapiens) (UniProt P51449); assay: qHTS assay to identify small molecule antagonists of the retinoid-related orphan receptor gamma (ROR-gamma) signaling pathway (AID 1159521; active = well fitted curve in the direction sought with a large enough effect in the repeat runs; an effect the other way counts as inactive or inconclusive)
Procedure, shortened: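 Luminescence readout (ONE-Glo, 30 min RT) after 16 h doxycycline induction; loss of signal scored as antagonism. CHO cells with TET-inducible RORγ and RORE-LUC reporter; compounds added 2 h before 1 uM final doxycycline.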

[9] = qHTS assay to identify small molecule agonists of the AP-1 signaling pathway - cell viability counter screen (AID 1159525); note: nearly all actives have a fitted effect of over 55% in size
Procedure, shortened: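 Intracellular ATP by Cell Titer Glo luminescence (30 min, RT) in the same ME-180 AP-1-bla wells after the 5 h compound exposure at 37 °C. Normalised to tetra n-octyl ammonium bromide and DMSO controls.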

[10] = qHTS assay to identify small molecule agonists of the AP-1 signaling pathway (AID 1159526)

Measured: Potency

Cc1cn([C@H]2C[C@H](N=[N+]=[N-])[C@@H](CO)O2)c(=O)[nH]c1=O
inactive: [1] | [2] | [3] | [4] | [5] | [6] | [7] | [8] | [9] | [10]

O=C(O)c1cc(N=Nc2ccc(S(=O)(=O)Nc3ccccn3)cc2)ccc1O
inactive: [1] | [2] | [3] | [4] | [5] | [6] | [7] | [8] | [9] | [10]

O=C(O)c1cccc([N+](=O)[O-])c1
inactive: [1] | [2] | [3] | [4] | [5] | [6] | [7] | [8] | [9] | [10]

CCCC(O)C(CC)CO (configuration not stated)
inactive: [1] | [2] | [3] | [4] | [5] | [6] | [7] | [8] | [9] | [10]

O=C(O)CS
inactive: [1] | [2] | [3] | [4] | [5] | [6] | [7] | [9] | [10]

CC(=O)NS(=O)(=O)c1ccc(N)cc1
inactive: [1] | [2] | [3] | [4] | [5] | [6] | [7] | [8] | [9] | [10]

NNC(=O)c1ccncc1
inactive: [1] | [2] | [3] | [4] | [5] | [6] | [7] | [8] | [9] | [10]

O=C(O)/C=C\C(=O)O
inactive: [1] | [2] | [3] | [4] | [5] | [6] | [7] | [8] | [9] | [10]

O=C(O)C(=O)O
inactive: [1] | [2] | [3] | [4] | [5] | [6] | [7] | [9] | [10]

Nc1ccc(S(=O)(=O)c2ccc(N)cc2)cc1
inactive: [1] | [2] | [3] | [4] | [5] | [6] | [7] | [8] | [9] | [10]

O=c1ccc2ccccc2o1
inactive: [1] | [2] | [3] | [4] | [5] | [6] | [7] | [8] | [9] | [10]

Nc1ccc(S(=O)(=O)Nc2nccs2)cc1
inactive: [1] | [2] | [3] | [4] | [5] | [6] | [7] | [9] | [10]

O=C(O)c1cccnc1
inactive: [1] | [2] | [3] | [4] | [5] | [6] | [7] | [8] | [9] | [10]

OCCc1ccccc1
inactive: [1] | [2] | [3] | [4] | [5] | [6] | [7] | [8] | [9] | [10]

Cc1ccc(O)cc1
inactive: [1] | [2] | [3] | [4] | [5] | [6] | [7] | [8] | [9] | [10]

O=C(C1CCCCC1)N1CC(=O)N2CCc3ccccc3C2C1 (configuration not stated)
inactive: [1] | [2] | [3] | [4] | [5] | [6] | [7] | [8] | [9] | [10]

CCCC(CCC)C(=O)O
inactive: [1] | [2] | [3] | [4] | [5] | [6] | [7] | [9] | [10]

CCCCCCCCCCCCCCCC(=O)O
inactive: [1] | [2] | [3] | [4] | [5] | [6] | [7] | [9] | [10]

Cc1ccc(C)c(OCCCC(C)(C)C(=O)O)c1
inactive: [1] | [2] | [3] | [4] | [5] | [6] | [7] | [8] | [9] | [10]

CC(C)[C@@H]1CC[C@@H](C)C[C@H]1O
inactive: [1] | [2] | [3] | [4] | [5] | [6] | [7] | [8] | [9] | [10]

NC(N)=O
inactive: [1] | [2] | [3] | [4] | [5] | [6] | [7] | [8] | [9] | [10]

O=NO
inactive: [1] | [2] | [3] | [4] | [5] | [6] | [7] | [8] | [9] | [10]

CC(O)C(=O)O (configuration not stated)
inactive: [1] | [2] | [3] | [4] | [5] | [6] | [7] | [8] | [9] | [10]

NC(=O)c1cnccn1
inactive: [1] | [2] | [3] | [4] | [5] | [6] | [7] | [8] | [9] | [10]

Cc1cc(=O)[nH]c(=S)[nH]1
inactive: [1] | [2] | [3] | [4] | [5] | [6] | [7] | [8] | [9] | [10]

CCOc1ccc(NC(=O)CC(C)O)cc1 (configuration not stated)
inactive: [1] | [2] | [3] | [4] | [5] | [6] | [7] | [8] | [9] | [10]

CC(=O)Nc1nnc(S(N)(=O)=O)s1
inactive: [1] | [2] | [3] | [4] | [5] | [6] | [8] | [9] | [10]

CC(O)CO (configuration not stated)
inactive: [1] | [2] | [3] | [4] | [5] | [6] | [7] | [8] | [9] | [10]

C/C=C/c1ccc(OC)cc1
inactive: [1] | [2] | [3] | [4] | [5] | [6] | [7] | [8] | [9] | [10]

N=C(N)c1ccc(OCCCCCOc2ccc(C(=N)N)cc2)cc1
inactive: [1] | [2] | [3] | [4] | [5] | [6] | [7] | [8] | [9] | [10]

CCCCOC(=O)CC(CC(=O)OCCCC)(OC(C)=O)C(=O)OCCCC
inactive: [1] | [2] | [3] | [4] | [5] | [6] | [7] | [8] | [9] | [10]

COC(=O)[C@H](Cc1ccccc1)NC(=O)[C@@H](N)CC(=O)O (H-Asp-Phe-OMe)
inactive: [1] | [2] | [3] | [4] | [5] | [6] | [7] | [8] | [9] | [10]

Nc1ccn([C@H]2CC[C@@H](CO)O2)c(=O)n1
inactive: [1] | [2] | [3] | [4] | [5] | [6] | [7] | [8] | [9] | [10]

Nc1ccc(O)c(C(=O)O)c1
inactive: [1] | [2] | [3] | [4] | [5] | [6] | [8] | [9] | [10]

O=S(=O)(O)NC1CCCCC1
inactive: [1] | [2] | [3] | [4] | [5] | [6] | [7] | [9] | [10]

NC(N)=NC(=O)c1nc(Cl)c(N)nc1N
inactive: [1] | [2] | [3] | [4] | [5] | [6] | [8] | [9] | [10]

O=C1CN(/N=C/c2ccc([N+](=O)[O-])o2)C(=O)N1
inactive: [1] | [2] | [3] | [4] | [5] | [6] | [9] | [10]

COc1c2occc2cc2ccc(=O)oc12
inactive: [1] | [2] | [3] | [4] | [5] | [6] | [9] | [10]

CCCNC(=O)NS(=O)(=O)c1ccc(Cl)cc1
inactive: [1] | [2] | [3] | [4] | [5] | [6] | [8] | [9] | [10]

Nc1ccc(C(=O)O)cc1
inactive: [1] | [2] | [3] | [4] | [5] | [6] | [8] | [9] | [10]

O=C(c1ccccc1)c1ccccc1
inactive: [1] | [2] | [3] | [4] | [5] | [6] | [9] | [10]

CCCCC(CC)COC(=O)/C=C/c1ccc(OC)cc1 (configuration not stated)
inactive: [1] | [2] | [3] | [4] | [5] | [6] | [8] | [9] | [10]

OC(Cn1cncn1)(Cn1cncn1)c1ccc(F)cc1F
inactive: [1] | [2] | [3] | [4] | [5] | [6] | [8] | [9] | [10]

O=C1NC(=O)c2ccccc21
inactive: [1] | [2] | [3] | [4] | [5] | [6] | [8] | [9] | [10]

O=C(O)CCCCCCCC(=O)O
inactive: [1] | [2] | [3] | [4] | [5] | [6] | [8] | [9] | [10]

Oc1ccc(/C=C/c2cc(O)cc(O)c2)cc1
inactive: [1] | [2] | [3] | [4] | [5] | [6] | [8] | [9] | [10]

NS(=O)(=O)c1cc(C(=O)O)c(NCc2ccco2)cc1Cl
inactive: [1] | [2] | [3] | [4] | [5] | [6] | [8] | [9] | [10]

CNC[C@H](O)c1cccc(O)c1
inactive: [1] | [2] | [3] | [4] | [5] | [6] | [9] | [10]

NC(=O)NC1NC(=O)NC1=O (configuration not stated)
inactive: [1] | [2] | [3] | [4] | [5] | [6] | [8] | [9] | [10]

O=S(=O)(O)c1ccc2cc(O)ccc2c1
inactive: [1] | [2] | [3] | [4] | [5] | [6] | [9] | [10]
